# Measurements published in PubChem BioAssay (Tox21).
# Records with an inconclusive call do not appear. Where a call stands in place of a potency, no number is given. Unmarked numbers belong to inactive results. Active and inactive are the calls of the source. Calls follow the shape of the dose curve; as a rule, active = well fitted curve in the direction sought with a large enough effect in the repeat runs; inconclusive = weak or mixed curves; inactive = no such curve, though single readings can be large; an effect the other way counts as inactive or inconclusive.
# Key:
# [1] = biological target: Cytochrome P450 2D6 (Homo sapiens) (UniProt P10635); experiment: Cytochrome P450 Family 2 Subfamily D Member 6 (CYP2D6) small molecule antagonists: luciferase reporter qHTS assay (AID 1671196); also: nearly all actives have a fitted effect of over 50% in size; also: potency is read from the fitted curve at half-maximal effect; as to activity change, negative = inhibition: series mostly up to about 120 µM
# Sequence of Cytochrome P450 2D6 (Homo sapiens) (P10635 whole entry, looked up): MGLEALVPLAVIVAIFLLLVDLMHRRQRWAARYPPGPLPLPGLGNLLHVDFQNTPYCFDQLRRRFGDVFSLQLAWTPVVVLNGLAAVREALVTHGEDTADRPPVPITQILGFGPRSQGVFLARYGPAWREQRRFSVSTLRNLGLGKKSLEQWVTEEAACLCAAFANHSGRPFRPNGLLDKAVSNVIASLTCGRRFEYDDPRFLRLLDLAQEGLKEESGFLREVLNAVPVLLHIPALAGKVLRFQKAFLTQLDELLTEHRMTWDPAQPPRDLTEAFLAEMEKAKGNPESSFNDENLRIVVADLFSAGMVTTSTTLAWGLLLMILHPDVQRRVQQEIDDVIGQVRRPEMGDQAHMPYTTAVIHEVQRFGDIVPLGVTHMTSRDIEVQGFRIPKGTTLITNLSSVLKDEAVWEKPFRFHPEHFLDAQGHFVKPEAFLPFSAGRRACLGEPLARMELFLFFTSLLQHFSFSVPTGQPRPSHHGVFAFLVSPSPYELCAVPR
# Outline: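 Chemicals tested for interference with CYP2D6 activity; proluciferin substrate, NADPH regeneration, 1 h at room temperature, luminescent detection.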
# [2] = biological target: Cytochrome P450 2C19 (Homo sapiens) (UniProt P33261); experiment: Cytochrome P450 Family 2 Subfamily C Member 19 (CYP2C19) small molecule antagonists: luciferase reporter qHTS assay (AID 1671197); also: nearly all actives have a fitted effect of over 65% in size; also: potency is read from the fitted curve at half-maximal effect; as to activity change, negative = inhibition: series mostly up to about 120 µM
# Sequence of Cytochrome P450 2C19 (Homo sapiens) (P33261 whole entry, looked up): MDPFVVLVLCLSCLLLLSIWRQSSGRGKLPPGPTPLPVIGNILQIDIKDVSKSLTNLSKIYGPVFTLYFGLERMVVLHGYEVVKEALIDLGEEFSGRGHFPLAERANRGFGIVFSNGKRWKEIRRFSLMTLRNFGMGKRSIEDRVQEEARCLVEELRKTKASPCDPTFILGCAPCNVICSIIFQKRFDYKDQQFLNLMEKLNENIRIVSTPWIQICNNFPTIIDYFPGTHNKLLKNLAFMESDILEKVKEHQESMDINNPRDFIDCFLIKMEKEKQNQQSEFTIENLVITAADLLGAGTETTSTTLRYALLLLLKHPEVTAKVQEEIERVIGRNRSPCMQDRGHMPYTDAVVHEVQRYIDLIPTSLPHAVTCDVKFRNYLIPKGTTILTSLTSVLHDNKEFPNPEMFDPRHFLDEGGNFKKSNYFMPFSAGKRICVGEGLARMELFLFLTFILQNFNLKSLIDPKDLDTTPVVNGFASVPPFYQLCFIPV
# Outline: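 CYP2C19 P450-Glo, 1536-well qHTS. Cpd + enzyme/proluciferin substrate 10 min RT; + NADPH regen, 37C 1 h; stop with luciferin detection reagent, 20 min RT, luminescence (RLU). Pos ctrl ketoconazole.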
# [3] = biological target: Cytochrome P450 2C9 (Homo sapiens) (UniProt P11712); experiment: Cytochrome P450 Family 2 Subfamily C Member 9 (CYP2C9) small molecule antagonists: luciferase reporter qHTS assay (AID 1671198); also: nearly all actives have a fitted effect of over 50% in size; also: potency is read from the fitted curve at half-maximal effect; as to activity change, negative = inhibition: series mostly up to about 120 µM
# Sequence of Cytochrome P450 2C9 (Homo sapiens) (P11712 whole entry, looked up): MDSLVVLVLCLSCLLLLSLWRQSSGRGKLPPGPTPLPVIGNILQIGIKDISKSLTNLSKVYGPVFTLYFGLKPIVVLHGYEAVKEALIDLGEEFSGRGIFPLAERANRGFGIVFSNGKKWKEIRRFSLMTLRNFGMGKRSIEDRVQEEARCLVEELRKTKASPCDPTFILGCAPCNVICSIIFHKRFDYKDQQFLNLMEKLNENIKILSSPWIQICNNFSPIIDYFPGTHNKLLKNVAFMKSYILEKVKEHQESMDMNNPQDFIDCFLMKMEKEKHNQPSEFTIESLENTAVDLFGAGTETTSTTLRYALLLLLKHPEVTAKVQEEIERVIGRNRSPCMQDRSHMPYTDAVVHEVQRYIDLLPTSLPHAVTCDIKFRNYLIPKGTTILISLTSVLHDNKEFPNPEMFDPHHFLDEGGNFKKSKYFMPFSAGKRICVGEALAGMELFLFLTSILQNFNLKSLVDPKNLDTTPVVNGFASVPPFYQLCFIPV
# Outline: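 P450-Glo proluciferin substrate with CYP2C9 enzyme; 10 min RT preincubation, then NADPH regeneration 1 h at 37C; luciferin detection reagent 20 min RT, luminescence in relative luminescence units.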
# [4] = biological target: Cytochrome P450 1A2 (Homo sapiens) (UniProt P05177); experiment: Cytochrome P450 Family 1 Subfamily A Member 2 (CYP1A2) small molecule antagonists: luciferase reporter qHTS assay (AID 1671199); also: nearly all actives have a fitted effect of over 50% in size; also: potency is read from the fitted curve at half-maximal effect; as to activity change, negative = inhibition: series mostly up to about 120 µM
# Sequence of Cytochrome P450 1A2 (Homo sapiens) (P05177 whole entry, looked up): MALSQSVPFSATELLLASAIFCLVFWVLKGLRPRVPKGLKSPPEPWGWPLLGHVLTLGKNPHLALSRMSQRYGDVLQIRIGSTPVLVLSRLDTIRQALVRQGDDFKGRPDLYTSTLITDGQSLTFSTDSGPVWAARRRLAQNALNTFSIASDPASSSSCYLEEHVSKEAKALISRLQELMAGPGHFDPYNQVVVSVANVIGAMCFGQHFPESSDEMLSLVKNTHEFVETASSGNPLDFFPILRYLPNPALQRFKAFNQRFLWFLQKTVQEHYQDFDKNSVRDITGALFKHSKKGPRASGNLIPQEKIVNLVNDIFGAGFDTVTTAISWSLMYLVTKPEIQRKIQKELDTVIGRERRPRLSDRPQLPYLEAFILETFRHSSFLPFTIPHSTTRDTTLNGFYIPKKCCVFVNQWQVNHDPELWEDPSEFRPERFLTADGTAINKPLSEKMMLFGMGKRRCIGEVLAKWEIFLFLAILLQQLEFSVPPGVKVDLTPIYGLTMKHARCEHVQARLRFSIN
# Outline: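 Read-out is luminescence from luciferin detection reagent (20 min) proportional to CYP1A2 activity; compounds in DMSO preincubated 10 min with enzyme and proluciferin substrate, then NADPH regeneration solution, 1 h, room temperature.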
# [5] = biological target: Voltage-gated inwardly rectifying potassium channel KCNH2 (Homo sapiens) (UniProt Q12809); experiment: Human Ether-a-go-go-Related Gene (hERG) channel small molecule antagonists: fluorescence cell-based qHTS assay (AID 1671200);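 also: hERG-expressing U2OS cells given a thallium stimulus after FluxOR II dye loading; series mostly up to about 77 µM; nearly all actives have a fitted effect of over 50% in size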
# Sequence of Voltage-gated inwardly rectifying potassium channel KCNH2 (Homo sapiens) (Q12809 whole entry, looked up): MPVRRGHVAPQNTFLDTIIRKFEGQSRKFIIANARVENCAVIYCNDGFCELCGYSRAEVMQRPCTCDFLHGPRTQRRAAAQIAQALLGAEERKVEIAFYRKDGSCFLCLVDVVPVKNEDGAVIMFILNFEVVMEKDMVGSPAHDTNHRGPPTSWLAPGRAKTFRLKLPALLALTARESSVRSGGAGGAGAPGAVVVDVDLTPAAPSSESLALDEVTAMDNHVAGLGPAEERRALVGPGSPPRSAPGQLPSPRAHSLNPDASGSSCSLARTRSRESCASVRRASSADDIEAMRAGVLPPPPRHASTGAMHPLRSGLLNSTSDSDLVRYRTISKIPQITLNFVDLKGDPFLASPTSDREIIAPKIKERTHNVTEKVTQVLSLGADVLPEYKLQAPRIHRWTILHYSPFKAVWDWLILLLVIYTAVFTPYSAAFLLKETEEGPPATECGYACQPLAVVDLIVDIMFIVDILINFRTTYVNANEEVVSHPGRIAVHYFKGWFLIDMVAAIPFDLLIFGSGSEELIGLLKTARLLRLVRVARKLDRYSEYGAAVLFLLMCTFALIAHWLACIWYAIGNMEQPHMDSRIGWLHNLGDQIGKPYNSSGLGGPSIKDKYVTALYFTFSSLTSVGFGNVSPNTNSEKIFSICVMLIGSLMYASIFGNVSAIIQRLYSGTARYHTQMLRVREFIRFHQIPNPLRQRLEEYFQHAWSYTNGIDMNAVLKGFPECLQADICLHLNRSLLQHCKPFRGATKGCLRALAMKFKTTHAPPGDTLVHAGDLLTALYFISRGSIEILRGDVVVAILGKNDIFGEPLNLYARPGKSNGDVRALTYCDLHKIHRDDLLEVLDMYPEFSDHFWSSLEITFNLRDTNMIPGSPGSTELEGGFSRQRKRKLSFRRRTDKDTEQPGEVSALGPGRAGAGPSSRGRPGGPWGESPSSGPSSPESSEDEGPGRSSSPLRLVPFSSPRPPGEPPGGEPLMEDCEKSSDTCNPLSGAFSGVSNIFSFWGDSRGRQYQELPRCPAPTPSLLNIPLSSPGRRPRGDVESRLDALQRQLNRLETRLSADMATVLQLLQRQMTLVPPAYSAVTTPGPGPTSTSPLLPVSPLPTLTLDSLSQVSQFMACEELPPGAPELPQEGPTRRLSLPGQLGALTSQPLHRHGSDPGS
# Outline: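 Thallium served as the potassium surrogate; its influx into dye-loaded U2OS cells carrying the channel was measured by fluorescence over 2 min.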
# [6] = biological target: Cytochrome P450 3A4 (Homo sapiens) (UniProt P08684); experiment: Cytochrome P450 Family 3 Subfamily A Member 4 (CYP3A4) small molecule antagonists: luciferase reporter qHTS assay (AID 1671201); also: nearly all actives have a fitted effect of over 50% in size; also: potency is read from the fitted curve at half-maximal effect; as to activity change, negative = inhibition: series mostly up to about 120 µM
# Sequence of Cytochrome P450 3A4 (Homo sapiens) (P08684 whole entry, looked up): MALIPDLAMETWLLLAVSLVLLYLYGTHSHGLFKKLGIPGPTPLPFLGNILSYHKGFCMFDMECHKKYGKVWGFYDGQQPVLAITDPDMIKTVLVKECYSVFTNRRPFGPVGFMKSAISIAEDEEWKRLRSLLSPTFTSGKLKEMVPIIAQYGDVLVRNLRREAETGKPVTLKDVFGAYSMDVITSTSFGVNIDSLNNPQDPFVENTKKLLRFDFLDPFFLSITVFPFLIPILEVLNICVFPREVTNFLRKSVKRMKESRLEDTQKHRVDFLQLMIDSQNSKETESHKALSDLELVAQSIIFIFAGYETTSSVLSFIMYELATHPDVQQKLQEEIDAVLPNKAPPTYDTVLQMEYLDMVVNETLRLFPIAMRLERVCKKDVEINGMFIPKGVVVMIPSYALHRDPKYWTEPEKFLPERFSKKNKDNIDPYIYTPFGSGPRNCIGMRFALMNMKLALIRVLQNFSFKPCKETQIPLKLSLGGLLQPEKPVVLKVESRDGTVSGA
# Outline: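 Relative luminescence units after 20 min with luciferin detection reagent served as read-out. Beforehand, CYP3A4 turned over a proluciferin substrate for 1 h at room temperature with NADPH regeneration, following 10 min compound preincubation.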
compound,measurement,setting,value
CC(N)C(=O)OC(C)(C)Cc1ccc(Cl)cc1 (stereo unspecified),Potency,[1],7.76 µM (active)
same,Potency,[2],1.55 µM (active)
same,Potency,[3],15.5 µM (active)
same,Potency,[4],1.38 µM (active)
same,Potency,[5],inactive
CCn1ccc(NS(=O)(=O)c2ccc(N)cc2)nc1=O,Potency,[1],inactive
same,Potency,[2],inactive
same,Potency,[3],inactive
same,Potency,[4],inactive
same,Potency,[5],inactive
same,Potency,[6],inactive
C[Si](C)=O,"activity change, negative = inhibition",[1],-1.51% [at 10.5 µM]
same,"activity change, negative = inhibition",[2],-11.8% [at 10.5 µM]
same,"activity change, negative = inhibition",[3],-9.3% [at 10.5 µM]
same,"activity change, negative = inhibition",[4],-21% [at 10.5 µM]
same,"activity change, negative = inhibition",[5],1.17% [at 6.97 µM]
same,"activity change, negative = inhibition",[6],-1.04% [at 10.5 µM]
C=CCCCCCCCCCCCC,Potency,[1],inactive
same,Potency,[2],inactive
same,Potency,[3],inactive
same,Potency,[4],inactive
same,Potency,[5],inactive
same,Potency,[6],inactive
CNC(=O)[C@H]1O[C@@H](n2cnc3c(NCc4cc(Cl)ccc4OCc4cc(C)no4)ncnc32)[C@H](O)[C@@H]1N,Potency,[1],inactive
same,Potency,[2],inactive
same,Potency,[3],inactive
same,Potency,[4],inactive
same,Potency,[5],inactive
Cc1cc2cc3c(C)cc(=O)oc3c(C)c2o1,Potency,[1],inactive
same,Potency,[2],inactive
same,Potency,[3],inactive
same,Potency,[4],6.45 µM (active)
same,Potency,[5],inactive
O=C(OCC(O)CO)c1ccccc1Nc1ccnc2c(C(F)(F)F)cccc12 (stereo unspecified),Potency,[1],30.9 µM (active)
same,Potency,[2],0.347 µM (active)
same,Potency,[3],9.77 µM (active)
same,Potency,[4],2.88 µM (active)
same,Potency,[5],inactive
COc1ccc2c(c1OC)C(=O)O[C@@H]2[C@H]1c2c(cc3c(c2OC)OCO3)CCN1C,Potency,[1],11 µM (active)
same,Potency,[2],1.38 µM (active)
same,Potency,[3],0.871 µM (active)
same,Potency,[4],inactive
same,Potency,[5],inactive
COc1ccc(S(=O)(=O)N2c3ccc(Cl)cc3[C@@](O)(c3ccccc3Cl)[C@H]2C(=O)N2CCC[C@@H]2C(N)=O)cc1OC,Potency,[1],inactive
same,Potency,[2],inactive
same,Potency,[3],17.4 µM (active)
same,Potency,[4],inactive
Cc1cccc(C)c1NC(=O)c1ccccc1C(=O)O,Potency,[1],inactive
same,Potency,[2],inactive
same,Potency,[3],inactive
same,Potency,[4],inactive
same,Potency,[5],inactive
same,Potency,[6],inactive
O=C(CCN1CCN(CCO)CC1)N1c2ccccc2Sc2ccc(C(F)(F)F)cc21,Potency,[1],inactive
same,Potency,[2],inactive
same,Potency,[3],inactive
same,Potency,[4],inactive
same,Potency,[5],inactive
C=C1CC/C=C(\C)CC[C@@H]2[C@@H]1CC2(C)C,Potency,[1],inactive
same,Potency,[2],inactive
same,Potency,[3],inactive
same,Potency,[4],inactive
same,Potency,[5],inactive
same,Potency,[6],inactive
C=C(C)C(=O)OCCN(CC)CC,Potency,[1],inactive
same,Potency,[2],inactive
same,Potency,[3],inactive
same,Potency,[4],35.5 µM (active)
same,Potency,[5],inactive
same,Potency,[6],inactive
CC(C)(C)c1cc(CCC(=O)NN)cc(C(C)(C)C)c1O,Potency,[1],35.6 µM (active)
same,Potency,[2],6.33 µM (active)
same,Potency,[3],5.03 µM (active)
same,Potency,[4],8.94 µM (active)
same,Potency,[5],inactive
same,Potency,[6],0.159 µM (active)
O=C(Nc1ccc(Cl)c(Cl)c1)C1CC1,Potency,[1],inactive
same,Potency,[2],11 µM (active)
same,Potency,[3],30.9 µM (active)
same,Potency,[4],0.456 µM (active)
same,Potency,[5],inactive
